The source of these data is PubChem BioAssay (NCI).

The nature of experiment [1]: NCI Yeast Anticancer Drug Screen. Data for the rad50 strain (AID 155).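 Note: 0% = growth of vehicle-only cultures of the same strain.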 Conditions: S. cerevisiae rad50 strain growth inhibition; at 50.0 µM; hits give high values. A digest of the protocol:
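Growth of the mutant yeast was measured after compound exposure and referenced to vehicle-treated cultures.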

A short description of experiment [2]: NCI Yeast Anticancer Drug Screen. Data for the mec2-1 strain (AID 157). The following applies: S. cerevisiae mec2-1 strain, at 50.0 µM, hits give high values. A digest of the protocol:
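Test agents were screened against the mec2-1 yeast strain, with defined DNA repair or cell cycle alteration. Growth was scored as inhibition against vehicle-only controls.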

A short description of experiment [3]: NCI Yeast Anticancer Drug Screen. Data for the sgs1 mgt1 strain (AID 161).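 Note: 0% = growth of cultures given vehicle only.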 The following applies: S. cerevisiae sgs1 mgt1 strain, at 50.0 µM, hits give high values. A digest of the protocol: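 Inhibition of yeast growth, normalised to vehicle-treated controls, is reported for a strain bearing genetic alterations in DNA damage repair.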
Experiment [4] in a line: NCI Yeast Anticancer Drug Screen. Data for the cln2 rad14 strain (AID 165).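 Note: 0% = growth equal to vehicle treated cultures.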 Conditions: S. cerevisiae cln2 rad14 strain, at 50.0 µM, hits give high values. In a few lines: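 Growth of compound-exposed yeast (cln2 rad14 genotype) measured and expressed as inhibition relative to vehicle.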
Experiment [5] in a line: NCI Yeast Anticancer Drug Screen. Data for the bub3 strain (AID 167). Conditions: S. cerevisiae bub3 mutant strain, at 50.0 µM, hits give high values. In a few lines: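 Whole-cell yeast assay. The mutant strain was incubated with compounds, and growth inhibition was determined by comparison with vehicle-treated cells.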
Experiment [6] can be described thus: NCI Yeast Anticancer Drug Screen. Data for the mlh1 rad18 strain (AID 175). Conditions: S. cerevisiae mlh1 rad18 strain growth inhibition; at 50.0 µM; hits give high values. A digest of the protocol: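 In this whole-cell yeast screen, a strain with altered DNA damage repair is challenged with compound, and its growth is measured against matched vehicle-treated controls.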

Each structure is given as a SMILES string. This is part of a sample that, as a whole, favours compounds with a hit. Of some 79,000 tested, about 15% had one in any assay. Unmarked numbers belong to inactive results. Active and inactive are the calls of the source. Cut-off read from the data, not from the text of the source: active = growth inhibition above about 70%; inactive = the rest.

Take `O=C(Nc1ccc(C(F)(F)F)cc1)NC(F)(F)F`: the growth inhibition in experiment [1] is -61.1%; in experiment [2], -6.7%; in experiment [3], -38.1%; in experiment [4], -16.6%; in experiment [5], -3.65%; in experiment [6], -46.3%.
Take `COc1cc(/C=C(\C#N)C(=O)c2ccccc2)ccc1O`: the growth inhibition in experiment [1] was -13.8%; in experiment [2], -18.1%; in experiment [3], -11.9%; in experiment [4], 5.4%; in experiment [5] it was -27.5%; in experiment [6], 3.05%.
Regarding `NC(=O)C1C2CC3C(C2)C31` (configuration not stated), the growth inhibition in experiment [1] was 2.9%; in experiment [2], 11.2%; in experiment [3] it was -1%; in experiment [4] it was -1%; in experiment [5], 3.4%; in experiment [6], 4.95%.
In the case of `CCNC(=O)COc1ccc(Cl)cc1C(C)C`, the growth inhibition is -2.65% in experiment [1]; 7.75% in experiment [2]; 15.4% in experiment [3]; 18.8% in experiment [4]; -0.8% in experiment [5]; 0.7% in experiment [6].
As to `O=C(Nc1cccc([N+](=O)[O-])c1)C1C(=O)N(c2cccc([N+](=O)[O-])c2)C(=O)/C1=N/O` (configuration not stated), the growth inhibition is -16.8% in experiment [1]; -7.4% in experiment [2]; -24.8% in experiment [3]; -50.4% in experiment [4]; 0.1% in experiment [5]; -3.5% in experiment [6].
Turning to `Cc1ccc(C(c2ccccc2)C(CC(=O)O)CC(=O)O)cc1` (configuration not stated), the growth inhibition was 1.2% in experiment [1]; 20% in experiment [2]; 15% in experiment [3]; 6.45% in experiment [4]; 5.2% in experiment [5]; 15.9% in experiment [6].
In the case of `CC(=O)Nc1ccc(/C=C2/C(=O)ON=C2C)cc1`, the growth inhibition was 6.75% in experiment [1]; 6.6% in experiment [2]; 6% in experiment [3]; 11.8% in experiment [4]; 3.95% in experiment [5]; 13.4% in experiment [6].
Regarding `CC(C)c1cc2c(O)c(c1)Cc1cc(C(C)C)cc(c1O)Cc1cc(C(C)C)cc(c1O)Cc1cc(C(C)C)cc(c1O)Cc1cc(C(C)C)cc(c1O)Cc1cc(C(C)C)cc(c1O)C2`, the growth inhibition was -21.1% in experiment [1]; -0.85% in experiment [2]; -14.8% in experiment [3]; 14.6% in experiment [4]; 3.55% in experiment [5]; -24.1% in experiment [6].
As for `CCN(CC)C(=O)C1=C(C)NC(C)=C(C(=O)N(CC)CC)C1`, the growth inhibition was -36.7% in experiment [1]; -55% in experiment [2]; -18.6% in experiment [3]; -22.1% in experiment [4]; -8.35% in experiment [5]; -68.5% in experiment [6].
Regarding `COc1ccccc1-n1c(C)nc2c(cnn2CN2CCCCC2)c1=O`, the growth inhibition was 0.85% in experiment [1]; -6.4% in experiment [2]; 12.3% in experiment [3]; -0.7% in experiment [4]; 0.95% in experiment [5]; 12% in experiment [6].
On to `CN(C)C(=O)C1C2CCC(C3CC32)C1C(=O)N(C)C` (configuration not stated), for which the growth inhibition is 22.9% in experiment [1]; 11.8% in experiment [2]; 37.2% in experiment [3]; 24.4% in experiment [4]; 24.6% in experiment [5]; 23.4% in experiment [6].
Turning to `CON(C)c1nc(N(C)C)nc(N(C)C)n1`, the growth inhibition in experiment [1] was -1.65%; in experiment [2], 11.6%; in experiment [3], -6.25%; in experiment [4], 3.7%; in experiment [5], 1.8%; in experiment [6], 0.9%.
`CCCCCCCNC(C)=O`: the growth inhibition is 14.1% in experiment [1]; 15.5% in experiment [2]; 3.6% in experiment [3]; 10.1% in experiment [4]; -0.7% in experiment [5]; -5% in experiment [6].
With `COc1cc(N=Nc2ccc(N)nc2N)c(OC)cc1N=Nc1ccc([N+](=O)[O-])cc1`, the growth inhibition in experiment [1] is 12.6%; in experiment [2], 23%; in experiment [3], 1.8%; in experiment [4], 21.6%; in experiment [5], 9.4%; in experiment [6], 27.1%.
With `NC(=O)/C=C/C(N)=O`, the growth inhibition in experiment [1] was 13.6%; in experiment [2] it was -9.45%; in experiment [3], -16.7%; in experiment [4] it was -13.5%; in experiment [5] it was -5.05%; in experiment [6] it was 2.7%.
For the molecule `CC(=O)OCc1cc(OC(C)=O)cnc1COC(C)=O`, the growth inhibition in experiment [1] is -9.25%; in experiment [2], -24.6%; in experiment [3], -17.4%; in experiment [4], -19.2%; in experiment [5], -7.85%; in experiment [6], -36.2%.
Turning to `Cc1sc2ncnc(Cl)c2c1C`, the growth inhibition in experiment [1] is 1.95%; in experiment [2], 13.2%; in experiment [3], -1.4%; in experiment [4], -23%; in experiment [5] it was 4.45%; in experiment [6], 4.05%.
For the molecule `CCc1cccc(C(C)C)c1NC(=O)C(=O)C(C(=O)C(=O)OC)c1nc2ccccc2[nH]c1=O` (configuration not stated), the growth inhibition in experiment [1] was 5.95%; in experiment [2] it was -29.1%; in experiment [3], 8.85%; in experiment [4], 20.2%; in experiment [5], -9.5%; in experiment [6] it was 2.9%.
Turning to `CCCCc1ccc(N=Nc2ccccc2)cc1`, the growth inhibition is -9.35% in experiment [1]; -17.5% in experiment [2]; -15.6% in experiment [3]; -59% in experiment [4]; -6.05% in experiment [5]; -32.2% in experiment [6].
As to `C=C1C(=O)O[C@H]2[C@@H](O)[C@H](C)CCC[C@]3(C)O[C@H]3CC[C@@]3(C)O[C@@H]3C[C@@H]12`, the growth inhibition in experiment [1] was 19.4%; in experiment [2], 37.2%; in experiment [3], 70.5% (active); in experiment [4], 41.8%; in experiment [5], 61.1%; in experiment [6] it was 58.2%.
For the molecule `NC(Cc1ccc(B(O)O)cc1)C(=O)O` (configuration not stated), the growth inhibition in experiment [1] was -26.1%; in experiment [2] it was -53.6%; in experiment [3], -29.5%; in experiment [4], -7.4%; in experiment [5] it was 7.75%; in experiment [6], -4.05%.
On to `O=C(Nc1cccc(Cl)c1)C(=O)C(C(=O)c1ccc2ccccc2c1)C1OC(=O)c2ccccc21` (configuration not stated), for which the growth inhibition was 39% in experiment [1]; 18.4% in experiment [2]; 26.1% in experiment [3]; 37.2% in experiment [4]; 22.9% in experiment [5]; -9.1% in experiment [6].
On to `O=C(NCCCCCCNC(=O)OCCSCCn1cc(C(=O)NC(=O)OCc2ccccc2)c(=O)[nH]c1=O)OCCSCCn1cc(C(=O)NC(=O)OCc2ccccc2)c(=O)[nH]c1=O`, for which the growth inhibition is -21.3% in experiment [1]; -23.6% in experiment [2]; 2.6% in experiment [3]; 2.55% in experiment [4]; 15.1% in experiment [5]; -9.95% in experiment [6].
Take `Fc1cccc2cccnc12`: the growth inhibition in experiment [1] is 0.05%; in experiment [2], -4.45%; in experiment [3], 11.2%; in experiment [4] it was 5.65%; in experiment [5], 12.7%; in experiment [6], 7.4%.
Consider `CC(=O)O[C@H]1CC[C@@]2(C)[C@@H](CC[C@@H]3[C@@H]2CC(=O)[C@]2(C)[C@@H]4[C@H](C[C@@H]32)O[C@]2(CC[C@@H](C)CO2)[C@H]4C)C1`, for which the growth inhibition in experiment [1] is -11.7%; in experiment [2], -12.2%; in experiment [3] it was -11.8%; in experiment [4], -13.2%; in experiment [5], -34.6%; in experiment [6] it was 2.3%.
As for `CCCCCCCCCCCCCCCCCCN(C)C`, the growth inhibition was 54% in experiment [1]; 23.1% in experiment [2]; 13.8% in experiment [3]; -64.9% in experiment [4]; 46.7% in experiment [5]; 25.9% in experiment [6].
For `Cn1c(=O)c2c(nc(CCNC(=O)c3ccccc3)n2C)n(C)c1=O`, the growth inhibition in experiment [1] is -1.15%; in experiment [2], -7.75%; in experiment [3], 11.1%; in experiment [4] it was -27.4%; in experiment [5] it was 5.6%; in experiment [6] it was -17.1%.
As for `OC(CNCCc1ccccc1)COc1cccc2ccccc12` (configuration not stated), the growth inhibition was 86.2% (active) in experiment [1]; 92% (active) in experiment [2]; 96.9% (active) in experiment [3]; 98.5% (active) in experiment [4]; 88% (active) in experiment [5]; 97.2% (active) in experiment [6].
Consider `Nc1cccc2c1C(=O)OC2=O`, for which the growth inhibition was -6.6% in experiment [1]; -6.2% in experiment [2]; -10.2% in experiment [3]; -5.7% in experiment [4]; -3.45% in experiment [5]; 3.85% in experiment [6].
With `CCCCCC/C=C/C(N)=O`, the growth inhibition was 5.75% in experiment [1]; 5.6% in experiment [2]; -7.8% in experiment [3]; 12.1% in experiment [4]; -20.2% in experiment [5]; 8.35% in experiment [6].
As for `COCn1c(C(=O)c2ccc(OC)cc2)cc2ccccc21`, the growth inhibition in experiment [1] is 7.45%; in experiment [2], 11.8%; in experiment [3] it was -3.9%; in experiment [4], -11.5%; in experiment [5], 16.1%; in experiment [6] it was 23.4%.
Regarding `Oc1ccccc1CNc1ncc(Cl)cc1Cl`, the growth inhibition is 24.9% in experiment [1]; 16% in experiment [2]; 26.8% in experiment [3]; -5.15% in experiment [4]; 39.1% in experiment [5]; 19.4% in experiment [6].
With `CCCCCCCCCCCCOC(=S)CCl`, the growth inhibition was -10.9% in experiment [1]; -10.7% in experiment [2]; 10.8% in experiment [3]; -18.9% in experiment [4]; 4.55% in experiment [5]; 14.7% in experiment [6].
Consider `Cc1cc(C)c(SSc2c(C)cc(C)cc2C)c(C)c1`, for which the growth inhibition is -7.8% in experiment [1]; -8.65% in experiment [2]; -3.9% in experiment [3]; -15.6% in experiment [4]; 7.6% in experiment [5]; -1.6% in experiment [6].
Consider `Cc1cccc(-n2c(N)c(-c3nc4ccccc4[nH]3)sc2=S)c1`, for which the growth inhibition is 6.7% in experiment [1]; -11.9% in experiment [2]; 13.4% in experiment [3]; 10.2% in experiment [4]; 3.4% in experiment [5]; 2.6% in experiment [6].
For `OCC1OC(n2cnc3[nH]cnc(=S)c32)C(O)C1O` (configuration not stated), the growth inhibition in experiment [1] was 4.3%; in experiment [2] it was 14.2%; in experiment [3], 0.35%; in experiment [4], 1.05%; in experiment [5], -6.35%; in experiment [6], 14.7%.
Consider `Cc1c(C)c(C)c(Br)c(C)c1C`, for which the growth inhibition in experiment [1] is -6.7%; in experiment [2] it was -5.05%; in experiment [3], -14%; in experiment [4], -17.6%; in experiment [5] it was 1.15%; in experiment [6], 0.65%.
